IL-1B inflam inh: qHTS for Inhibitors of Inflammasome Signaling: IL-1-beta AlphaLISA Primary Screen | THP-1 LPS/ATP IL-1B secretion, AlphaLISA, 16 h; active compounds read low | activity change, % at 57.5 µM | hit rate 4.7% among 360,000; in the data active = activity change below about -50%; inconclusive = mostly about -30% to -49%
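Secreted IL-1B measured by AlphaLISA bead assay after 16 h compound exposure of THP-1 cells; compounds (final up to 57.5 uM) added 1 h before LPS (250 ng/mL) and ATP (1.25 mM) stimulation; lower signal means less secretion.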
TDP1 cell noCPT: qHTS for Inhibitors of human tyrosyl-DNA phosphodiesterase 1 (TDP1): qHTS in cells in absence of CPT; DT40 Tdp1-/- hTDP1 cells, no CPT, ATP luminescence, 48 h; hit rate 15% among 420,000; Potency, µM (titrated, usually from 46.2 µM), for the others: at the top dose activity change, negative = growth inhibition, actives largely listed as inhibitors; also: potency is read from the fitted curve at half-maximal effect; nearly all actives have a fitted effect of over 55% in size
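Growth of hTDP1-complemented DT40 Tdp1-knockout cells is measured by ATP luminescence after at least 48 hr compound exposure at 37 °C, with DMSO substituting for the 20 nM CPT used in the parallel screen.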
RORg inh: qHTS for inhibitors of ROR gamma transcriptional activity; Potency, µM (series often up to 53.6 µM), for inactives: top-dose activity change, negative = inhibition, hits mostly inhibitors; AID 2551, 2010; hit rate 5.4% among 310,000; Drosophila S2 Gal4-RORgamma UAS-luciferase reporter, 20 h; Nuclear receptor ROR-gamma (Mus musculus), P51450; also: potency is read from the fitted curve at half-maximal effect; nearly all actives have a fitted effect of over 60% in size
Target sequence (P51450 whole entry, looked up, the tested form may be a part): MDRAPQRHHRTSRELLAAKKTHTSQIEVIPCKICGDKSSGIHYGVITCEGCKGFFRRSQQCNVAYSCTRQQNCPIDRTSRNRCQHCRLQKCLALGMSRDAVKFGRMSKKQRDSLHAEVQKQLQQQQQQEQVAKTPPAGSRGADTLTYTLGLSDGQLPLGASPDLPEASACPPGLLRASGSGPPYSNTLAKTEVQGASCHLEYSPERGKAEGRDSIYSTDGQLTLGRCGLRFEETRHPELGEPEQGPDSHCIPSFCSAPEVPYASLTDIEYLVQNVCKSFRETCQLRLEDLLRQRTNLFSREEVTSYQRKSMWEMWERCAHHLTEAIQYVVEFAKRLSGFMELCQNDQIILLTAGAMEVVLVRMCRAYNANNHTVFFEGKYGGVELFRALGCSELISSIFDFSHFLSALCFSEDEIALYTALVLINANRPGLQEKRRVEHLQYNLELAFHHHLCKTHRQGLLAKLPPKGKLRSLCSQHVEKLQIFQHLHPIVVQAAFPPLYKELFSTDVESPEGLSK
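Drosophila S2 cells stably expressing Gal4-DBD/mouse RORγ fusion under metallothionein promoter plus UAS-luciferase; compound 1 h, then 700 uM CuSO4 induction for 20 h at ambient temperature; inhibition read as reduced luminescence.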
VP16 counter: VP16 counterscreen qHTS for inhibitors of ROR gamma transcriptional activity. Drosophila S2 Gal4-VP16 UAS-luciferase, luminescence, 20 h. Potency, µM (highest dose often 53.6 µM), without a hit: at the top dose activity, negative = inhibition, actives largely listed as inhibitors. hit rate 3.5% among 310,000. AID 2546, 2010;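 also: Gal4-VP16 expression switched on by copper sulfate through the metallothionein promoter; potency is read from the fitted curve at half-maximal effect; nearly all actives have a fitted effect of over 50% in size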
ELG1 DNA repair: qHTS screen for small molecules that inhibit ELG1-dependent DNA repair in human embryonic kidney (HEK293T) cells expressing luciferase-tagged ELG1; HEK293T ELG1-luciferase reporter, luminescence, 16 h; DNA damage induced by 5-fluorouridine; Potency, µM (highest dose often 46.1 µM), for inactives: top-dose activity change, negative = inhibition, hits mostly inhibitors; hit rate 2.3% among 330,000; AID 504467, 2011; also: potency is read from the fitted curve at half-maximal effect; nearly all actives have a fitted effect of over 55% in size
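Step one: seed 2,000 cells per well. Step two: pin-transfer compound or DMSO alongside 5-fluorouridine. Step three: incubate 16 hr, 37 °C, 5% CO2. Step four: add ONE-Glo, wait 30 min, read luminescence.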
TDP1 cell CPT: qHTS for Inhibitors of human tyrosyl-DNA phosphodiesterase 1 (TDP1): qHTS in cells in presence of CPT | chicken DT40 Tdp1-/-;hTDP1 cells + 20 nM CPT, ATP luminescence, 48 h | AID 686979, 2013 | hit rate 12% among 420,000 | Potency, µM (titrated, usually from 46.2 µM), inactives show top-dose activity change, negative = growth inhibition, hits mostly inhibitors; also: potency is read from the fitted curve at half-maximal effect; nearly all actives have a fitted effect of over 55% in size
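Chicken DT40 Tdp1-/- cells complemented with human TDP1, 400 cells/well, exposed to compounds plus 20 nM camptothecin for at least 48 h at 37 C; viability read as ATP content by CellTiter-Glo luminescence.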
* hit, by the source's call; ? = inconclusive; nt = no result shown; [ ] = remark or other dose. Shown are actives, neighbours in structure and some others; about 21% of the full set was active somewhere. Unless noted, calls follow the shape of the dose curve; as a rule, active = well fitted curve in the direction sought with a large enough effect; inconclusive = small, poorly fitted or top-dose-only effect, or another doubt; inactive = no such curve, though single readings can be large; an effect the other way counts as inactive or inconclusive. % is scaled to controls: 0 for no effect and ±100 for the full control effect.

SMILES	IL-1B inflam inh	TDP1 cell noCPT	RORg inh	VP16 counter	ELG1 DNA repair	TDP1 cell CPT
O=C(Nc1ccccc1)N1CCC(=S)Nc2ccccc21	22.2	-1.6%	-35.2%	-3.7%	-0.4%	6.8%
CCOc1ccc(NC(=O)CC2C(=O)N(c3ccc(OC)cc3)C(=O)N2CCc2ccc(OC)c(OC)c2)cc1 (stereo unspecified)	13.3	-10.0%	?	-4.5%	?	-11.6%
CC(=O)Nc1cc(NC(C)=O)cc(C(=O)NCC2(N3CCOCC3)CCCCC2)c1	10.4	3.2%	nt	nt	14.6%	1.0%
Cc1ccc(C)c(NC(=O)c2ccc3nc(CCc4ccccc4)oc3c2)c1	nt	-29.7%	nt	nt	nt	-18.8%
CCOC(=O)/C(C#N)=C\c1cn(C)c2ccccc12	2.0	-10.7%	10.9%	-21.2%	5.8µM*	24.8%
CN(C)CCNC(=O)CN1C(=O)CCn2nc(-c3cn(C)c4ccccc34)cc21	nt	4.4%	nt	nt	nt	-13.3%
Cc1ccc(NC(=O)C(=O)c2cc(C)n(-c3ccc(F)cc3)c2C)cc1C	nt	20.6µM*	nt	nt	nt	?
CCSc1ncc(Cl)c(C(=O)N(Cc2ccccc2)Cc2ccco2)n1	nt	16.4µM*	nt	nt	nt	?
O=C(N/N=C/c1cc(Br)ccc1O)Nc1ccccc1	-96.9*	?	2.51µM*	11.2µM*	-4.5%	?
Cc1cc(Cl)ccc1OCC(=O)N(Cc1ccco1)Cc1ccco1	nt	23.1µM*	nt	nt	nt	?
COc1ccc(OC)c(-c2cc(C(=O)NCCc3ccccc3)c3c(-c4ccc(C)cc4)[nH]nc3n2)c1	nt	13µM*	nt	nt	nt	23.1µM*
CCOc1ccccc1NC(=O)Cn1nnc2sc3c(c2c1=O)CCC(C(C)(C)C)C3 (stereo unspecified)	nt	5.17µM*	nt	nt	nt	14.6µM*
COc1ccc(CN2CCOc3ccc(C(O)c4cccnc4)cc3C2)cc1O (stereo unspecified)	nt	-18.7%	nt	nt	nt	3.7%[9.04 µM]
COc1ccc(-c2oc3cccnc3c2C#CC2(O)CCCCC2)cc1	-55.7*	23.1µM*	7.08µM*	?	?	?
Cn1ncc(Br)c1NC(=O)CSc1ccc(Cl)cc1	27.1	?	13.2%	-4.3%	7.3µM*	?
Cc1cc(C)cc(-n2c(SC(C)C(=O)NCc3ccc4c(c3)OCO4)nc3ccccc3c2=O)c1 (stereo unspecified)	-14.3	14.6µM*	-4.9%	?	?	13µM*
Cc1cc(C)nc(Nc2nc(C(N)Cc3ccc(F)cc3)cs2)n1 (stereo unspecified)	-8.3	20.6µM*	nt	nt	nt	14.6µM*
N=C(c1cccc([N+](=O)[O-])c1)N1CCCCC1	23.2	17.7%	10.2%	-0.7%	-3.5%	?
CN(C)C(=O)c1ccc(-c2cncnc2N2CCNCC2)cc1	nt	1.6%	6.6%	-2.0%	nt	10.4%
CCCCCN(C(=O)CCC(=O)OCc1cccc(F)c1)c1c(N)n(CCCC)c(=O)[nH]c1=O	-14.6	-2.2%	nt	nt	-9.3%	2.4%
Cc1ccccc1OCCSc1nc2ccc(NC(=O)c3ccccc3)cc2s1	nt	?	nt	nt	nt	-70.4%
N#C/C(=C/c1ccc(-c2ccccc2)o1)c1nc(-c2cccs2)cs1	0.0	?	?	0.1µM*	?	-29.3%
CCn1c(=O)n(CC)c2cc(N3CCCCC3)c(NC(=O)Nc3cc(C)cc(C)c3)cc21	nt	6.51µM*	nt	nt	nt	5.8µM*
COc1cccc(-n2c(SCC(=O)Nc3cc(C)on3)nc3ccccc3c2=O)c1	-5.8	?	-1.7%	3.4%	-14.2%	?
COC(=O)N1CCC2(CC1)CCN(c1ccncc1)CC2	nt	16.4µM*	-30.1%	-2.6%	nt	7.31µM*
SMILES	IL-1B inflam inh	TDP1 cell noCPT	RORg inh	VP16 counter	ELG1 DNA repair	TDP1 cell CPT
CCCCCCCNC(=O)C1(CC2CC(c3cccc(Br)c3)=NO2)CCN(C(=O)Cc2ccc(F)cc2)CC1 (stereo unspecified)	-58.7*	16.4µM*	nt	nt	?	?
CSCC[C@@H]1NC(=O)[C@@H](NC(=O)[C@H](CCCNC(=N)N)NC(=O)[C@H](CC(C)C)NC(=O)[C@H](CCSC)NC(=O)[C@H](CC(=O)O)NC(=O)[C@H](Cc2ccccc2)NC(=O)[C@@H](N)CC(=O)O)CSSC[C@@H](C(=O)N[C@@H](Cc2c[nH]c3ccccc23)C(=O)N[C@@H](CCC(N)=O)C(=O)N[C@H](C(=O)O)C(C)C)NC(=O)[C@@H]2CCCN2C(=O)[C@H](CCCNC(=N)N)NC(=O)[C@H](Cc2ccc(O)cc2)NC(=O)[C@H](C(C)C)NC(=O)[C@H](CCCNC(=N)N)NC(=O)CNC(=O)[C@H](CC(C)C)NC1=O	nt	nt	5.7%	1.7%	nt	nt
COc1cccc(NC(=O)c2nc(S(C)(=O)=O)ncc2Cl)c1	-100.9*	0.651µM*	3.98µM*	5.01µM*	?	1.03µM*
CCOC(=O)c1c(N)c(C#N)cn1-c1ccccc1	-4.9	0.9%	-7.6%	-3.8%	?	-29.9%
COc1ccc(CCN2C(=O)N(c3ccc(F)cc3)C(=O)C2CC(=O)Nc2ccc(OC)cc2)cc1 (stereo unspecified)	nt	?	nt	nt	nt	11.6µM*
Cc1ccc(-c2cc3ncc4c(n3n2)-c2cc(Cl)ccc2OC4)cc1	nt	-9.9%	nt	nt	nt	0.2%
N#C/C(=C(/O)CCl)c1nc2c(s1)CCc1ccccc1-2	-95.1*	13µM*	-36.3%	-25.6%	?	11.6µM*
O=C(NCCCN1CCCC1=O)c1ccc(S(=O)(=O)Nc2cccc(C(F)(F)F)c2)cc1	28.1	20.6µM*	nt	nt	-8.9%	?
O=C1C2Sc3[nH]c(=O)sc3C(c3cc([N+](=O)[O-])ccc3O)C2C(=O)N1c1ccccc1 (stereo unspecified)	24.5	-12.6%	1.3%	-2.7%	3.8%	10.6%
COc1ccc2c(c1)Cc1sc(NC(=O)c3ccccc3C)nc1-2	nt	?	nt	nt	nt	-26.6%
C/C(=N\NC(=O)c1cccnc1)c1cccc([N+](=O)[O-])c1	-24.8	-24.7%	0.9%	-2.7%[10 µM]	?	2.8%
S=C1CSc2ccccc2N1	2.2	?	3.55µM*	7.94µM*	12.7%	-1.4%
O=C(Nc1ccccc1)Nc1ccc(F)c([N+](=O)[O-])c1	-90.4*	16.4µM*	?	2.8%	-10.9%	16.4µM*
CC(=O)c1ccc(NC(=O)c2cnn3ccccc23)cc1	-17.3	-19.2%	?	?	?	-22.7%
COc1ccc(NC(=O)CCOc2ccccc2F)cc1S(=O)(=O)N1CCCCC1	-12.7	?	nt	nt	23.1µM*	?
O=C(c1ccco1)N1CCN(c2ccc(Cl)cc2)CC1	-20.7	-23.0%	?	?	?	-20.7%
CCC(C)NC(=O)c1ccc2nc(Cc3ccccc3)oc2c1 (stereo unspecified)	nt	14.6µM*	nt	nt	nt	?
